# In the library only some 6% were active in any assay of this set; here they are far more common.
# Sfp inh: qHTS Assay for Inhibitors of Bacillus subtilis Sfp phosphopantetheinyl transferase (PPTase). 4'-phosphopantetheinyl transferase ffp (Bacillus subtilis), Q9F4F7. Biochemical Sfp PPTase activity, qHTS. Potency, µM, inactives show largest response in the series, negative = inhibition, usual class: inhibitors. 310,000 tested, 3.5% active. AID 1490, 2009;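 further: the enzyme is Sfp with the accession as filed and its product quenches rhodamine fluorescence; 0% = enzyme reaction without inhibitor and -100% = no enzyme wells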
#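 Fluorescence-quenching assay with 15 nM Sfp, 5 uM rhodamine-CoA and 12.5 uM BHQ-2-labelled ybbR peptide in pH 7.6 Hepes/MgCl2 buffer. Enzyme was pre-incubated with compound for 15 min at room temperature. Rate was taken from the 30-min fluorescence change (525/598 nm).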
# VDR inhibitor: Inhibitors of the vitamin D receptor (VDR): qHTS | Vitamin D3 receptor (Homo sapiens), P11473 | VDR-SRC2-3 peptide fluorescence polarization, 2 h | Potency, µM, for inactives: max response, negative = inhibition, most hits filed as inhibitors | 400,000 tested, 0.93% active
#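 Two reagent solutions held at 4 deg C in the dark were dispensed, compounds pinned at 23 nl, and the mixture incubated 2 h at room temperature. Read-out: fluorescence polarization of VDR–SRC2-3 peptide binding.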
# PLK1 PBD inh: qHTS for Inhibitors of PLK1-PDB (polo-like kinase 1 - polo-box domain): Primary Screen. AID 720504, 2013. 360,000 tested, 2.8% active. Plk1 PBD binding of FITC phosphopeptide, fluorescence polarization. Potency, µM, without a hit: max response, negative = inhibition, actives largely listed as inhibitors; further: series mostly up to about 57 µM; nearly all actives have a fitted effect of over 65% in size
# Target sequence (P53350 whole entry, looked up, the tested form may be a part): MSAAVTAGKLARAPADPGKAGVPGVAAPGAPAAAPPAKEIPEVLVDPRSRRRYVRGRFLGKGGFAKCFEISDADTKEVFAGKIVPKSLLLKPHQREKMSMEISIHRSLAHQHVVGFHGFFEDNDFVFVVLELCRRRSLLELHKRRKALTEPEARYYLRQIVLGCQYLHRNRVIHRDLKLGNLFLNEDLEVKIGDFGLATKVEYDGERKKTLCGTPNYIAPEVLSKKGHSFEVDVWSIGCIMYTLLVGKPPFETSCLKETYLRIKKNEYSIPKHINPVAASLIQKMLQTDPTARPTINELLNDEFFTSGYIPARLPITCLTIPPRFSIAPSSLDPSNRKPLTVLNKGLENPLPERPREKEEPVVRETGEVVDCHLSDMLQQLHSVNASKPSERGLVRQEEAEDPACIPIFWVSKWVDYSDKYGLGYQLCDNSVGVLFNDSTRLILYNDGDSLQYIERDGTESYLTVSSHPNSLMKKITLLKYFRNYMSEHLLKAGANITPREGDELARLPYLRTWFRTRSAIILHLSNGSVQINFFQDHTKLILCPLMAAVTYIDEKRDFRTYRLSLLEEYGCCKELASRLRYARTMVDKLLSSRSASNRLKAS
# Tau FP inhib: qHTS for Inhibitors of Tau Fibril Formation, Fluorescence Polarization; Microtubule-associated protein tau (Homo sapiens), P10636; K18 P301L tau heparin fibrillization, Alexa594 FP, 6 h; Potency, µM (titrated, usually from 57.7 µM), inactives show at the highest dose activity, negative = inhibition, usual class: inhibitors; 280,000 tested, 0.39% active; further: nearly all actives have a fitted effect of over 55% in size
#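 Human tau K18 […] P301L fragment, 15 uM unlabeled plus 0.24 uM Alexa 594-labeled tau (final), with compound and 20 uM heparin in 100 mM sodium acetate pH 7; 6 hr at 37 C, then Alexa 594 FP read.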
# Tau fluor counter: Counterscreen qHTS for Inhibitors of Tau Fibril Formation, Fluorescence Polarization; 280,000 tested, 0.93% active; Potency, µM (highest dose often 57.7 µM), without a hit: at the top dose activity change, negative = decrease; AID 1463, 2008; tau K18 P301L Alexa594 fluorescence, heparin fibrillization; further: nearly all actives have a fitted effect of over 55% in size
#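 Human K18 P301L tau (15 uM unlabeled plus 0.24 uM Alexa 594-labeled, final) in 100 mM sodium acetate pH 7 was mixed with compound and 20 uM heparin and incubated 6 hr at 37 C.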
# Tau ThT inhib: qHTS for Inhibitors of Tau Fibril Formation, Thioflavin T Binding. recombinant tau K18 P301L (four-repeat tau fragment), heparin-induced fibrillization, ThT fluorescence. Potency, µM (highest dose often 57.4 µM), for inactives: at the highest dose activity, negative = inhibition, hits mostly inhibitors. 270,000 tested, 2.1% active; further: nearly all actives have a fitted effect of over 55% in size
#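 In this qHTS, human K18 P301L tau is incubated with compound and heparin for 6 hr at 37 C, and Thioflavin T fluorescence then reports fibril load.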
# Active calls of the source: *; ? = inconclusive; · = not tested or not shown; [ ] = another dose, or the depositor's remark. The call rests on the fitted dose curve; in most records, active means well fitted curve in the direction sought with a large enough effect; inconclusive means small, poorly fitted or top-dose-only effect, or another doubt; inactive means no such curve, though single readings can be large; an effect the other way counts as inactive or inconclusive. Unless noted, on the % scale 0 is the no-effect control and ±100 the full control effect; potency means the concentration at half of the fitted maximal effect.
SMILES,Sfp inh,VDR inhibitor,PLK1 PBD inh,Tau FP inhib,Tau fluor counter,Tau ThT inhib
CCc1nc2ccc(C(=O)NCCCn3ccnc3)cn2c1N(C)C(=O)COc1ccccc1,·,·,-7%,·,·,·
O=C(O)Cc1sc(N/N=C\c2ccncc2)nc1-c1ccccc1,28µM*,-16%,-30%,?,-27%,?
O=C1CC(c2ccccc2)=Nc2ccccc2N1,-11%,-4%,0%,-7%,-6%,-2%
NC(C(=O)O)c1cc(O)c(Cl)c(O)c1 (stereo not drawn),23%,2%,·,-2%,4%,9%
C(=N\c1nccs1)/c1c[nH]c2ccccc12,45µM*,9%,-23%,2%,-7%,-10%
COc1ccc(C(=O)CCN2CCCC(C)C2)cc1 (stereo not drawn),-16%,71µM*,?,·,·,·
Oc1cc(CNC2CCCCC2)c(O)cc1CNC1CCCCC1,·,-15%,5.3µM*,·,·,·
CCc1cc(=O)oc2c3c(cc(OCC(=O)NCCN4CCOCC4)c12)OC(C)(C)CC3,11%,-30%,-1%,·,·,·
Cc1nnc2sc(SCc3ccc(Br)cc3)nn2c1=O,13%,-1%,-6%,-5%,-9%,-11%
CC(C)CC1C(C#N)=C(N)SC(N)=C1C#N,?,?,25%,-3%,-5%,-14%
Cc1ccc(C(=O)NC(=S)/C=C2\N(C)c3ccccc3C2(C)C)cc1,?,6%,?,3%,-16%,10µM*
O=C(/C=C/C(=O)Oc1ccccc1C(=O)O)Oc1ccccc1C(=O)O,-5%,-15%,·,25µM*,-13%,25µM*
Cc1cccc(Cn2cc3c(=O)n(CC(=O)Nc4cccc(C)c4C)nc-3c3cc(F)ccc32)c1,·,11%,·,12%,-5%,?
CC(C)c1nc(SCC(=O)c2ccc(F)cc2)c2ccccc2n1,32µM*,?,?,?,-22%,?
CC(C)c1cc(C(=O)Nc2sc3c(c2C#N)CCC3)no1,?,1%,24µM*,-2%,-18%,-18%
Cc1cc(C)c2cc(C(c3nnnn3C3CCCC3)N3CCOCC3)c(=O)[nH]c2c1 (stereo not drawn),56µM*,-13%,0%,?,-7%,?
Cc1nc(C(F)(F)F)ccc1C(=O)N1CCCCCC1(C)C(=O)NCC(C)C (stereo not drawn),·,·,-8%,·,·,·
CC(Oc1cccc(Cl)c1)C(=O)Nc1nc(-c2ccccn2)cs1 (stereo not drawn),·,3%,19µM*,·,·,·
Cc1ccc(N(Cc2cccs2)C(=O)c2ccco2)cc1,·,7%,·,4%,-5%,-6%
CCCCC[n+]1ccn(C2=C([O-])c3ccccc3C(=O)/C2=N\S(=O)(=O)c2ccc(Br)cc2)c1,8%,-30%,-12%,?,?,11µM*
CC#CCN1c2ccccc2[C@]23C[C@@H](C(=O)OC)N(S(=O)(=O)c4ccc(OC)cc4)C2=NC(C(=O)OC)=C(C(=O)OC)[C@H]13,-2%,·,·,6%[11.6 µM],-28%[11.6 µM],-12%[11.5 µM]
COc1cc2c(cc1NC(=O)Nc1ccc(F)cc1)oc1ccccc12,?,-8%,-4%,-8%,6.3µM*[quencher],-2%
CCC1(C)Cc2c(C#N)c(N)n(N)c(=S)c2CO1 (stereo not drawn),-16%,-20%,27µM*,7%,-1%,-3%
CCN(CC)/C(N)=N/c1nc(C)cc(C)n1,1%,-10%,-3%,-1%,0%,-11%
COc1ccc(NS(=O)(=O)c2cc(Br)cc3c2N(C(=O)C2CC2)CC3)cc1OC,·,-8%,·,-4%,-12%,-6%
C/C(=N\NC(=O)c1cccs1)c1cccnc1,11%,79µM*,21µM*,-8%,1%,0%

# High-throughput results deposited in PubChem by National Center for Advancing Translational Sciences (NCATS).
